Measurements from PubChem BioAssay (NCATS).
Inconclusive results are not listed. Calls of active or inactive are those of the source. Unless noted, calls follow the shape of the dose curve; as a rule, active = well fitted curve in the direction sought with a large enough effect; inconclusive = small, poorly fitted or top-dose-only effect, or another doubt; inactive = no such curve, though single readings can be large; an effect the other way counts as inactive or inconclusive.

Key:
[1] = Primary qHTS for inhibitors of nuclear receptor binding SET domain protein 2 (NSD2) in an isogenic RCH-ACV NSD2 p.E1099K mutant (9B) (AID 1645876); conditions: RCH-ACV NSD2 E1099K (9B) viability, CellTiter-Glo, 72 h; series mostly up to 44.9 µM; also: potency is read from the fitted curve at half-maximal effect; nearly all actives have a fitted effect of over 70% in size
[2] = Primary qHTS for inhibitors of nuclear receptor binding SET domain protein 2 (NSD2) in an RCH-ACV wild type WT cells (2C) (AID 1645877); conditions: RCH-ACV (leukaemia line) NSD2 WT (2C) viability, CellTiter-Glo, 72 h; series mostly up to 44.9 µM; also: potency is read from the fitted curve at half-maximal effect; nearly all actives have a fitted effect of over 70% in size
[3] = molecular target: Glutathione peroxidase 1 (Homo sapiens) (UniProt P07203); assay: Primary qHTS Assay for Inhibitors of Recombinant Selenoprotein Glutathione Peroxidase 1 (GPX1) (AID 1845191); conditions: recombinant GPX1, GR-coupled NADPH fluorescence, 15 min; series mostly up to 48.8 µM; also: nearly all actives have a fitted effect of over 65% in size
Glutathione peroxidase 1 (Homo sapiens), sequence (P07203 whole entry, looked up): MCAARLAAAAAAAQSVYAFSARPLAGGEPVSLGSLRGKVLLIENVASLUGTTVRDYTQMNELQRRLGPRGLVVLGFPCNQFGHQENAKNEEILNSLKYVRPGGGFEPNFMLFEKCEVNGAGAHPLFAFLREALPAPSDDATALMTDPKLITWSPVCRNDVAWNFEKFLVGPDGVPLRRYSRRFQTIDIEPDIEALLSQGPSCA
In short: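 10 nM GPX1 + cpd, 30 min RT; start w/ 1 mM GSH, 0.5 mM cumene hydroperoxide, 0.5 mM NADPH, 100 nM GR, 0.01% BSA; buffer 50 mM Tris-HCl pH 7.5, 2 mM EDTA, 150 mM NaCl; Fl 340/450, 0 & 15 min.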

[4] = molecular target: Phospholipid hydroperoxide glutathione peroxidase GPX4 (Homo sapiens) (UniProt P36969); assay: Primary qHTS Assay for Inhibitors of Recombinant Selenoprotein Glutathione Peroxidase 4 (GPX4) (AID 1845192); conditions: recombinant GPX4, GR-coupled NADPH fluorescence, 15 min; series mostly up to 50 µM; also: nearly all actives have a fitted effect of over 65% in size
Phospholipid hydroperoxide glutathione peroxidase GPX4 (Homo sapiens), sequence (P36969 whole entry, looked up): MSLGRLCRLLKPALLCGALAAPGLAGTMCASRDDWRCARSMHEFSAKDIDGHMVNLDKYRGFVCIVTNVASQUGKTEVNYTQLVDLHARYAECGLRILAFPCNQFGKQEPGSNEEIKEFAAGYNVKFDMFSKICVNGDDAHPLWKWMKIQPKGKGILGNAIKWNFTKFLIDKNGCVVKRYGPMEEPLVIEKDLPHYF
In short: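 NADPH consumption, followed by fluorescence at 340/450 nm between 0 and 15 min, reports GPX4 activity via coupled glutathione reductase (100 nM). Enzyme 200 nM was pre-exposed to compound 30 min; 0.5 mM cumene hydroperoxide and 1 mM GSH served as substrates.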

[5] = qHTS drug screen for cell cycle checkpoint inhibitors in PARPi-resistant BRCA-mutant ovarian cancer cell lines. (AID 1963452; calls by dose curve; also: potency is read from the fitted curve at half-maximal effect); conditions: PEO1/OlaR viability, CellTiter-Glo luminescence, 96 h; for Z-AUC: stronger effect = lower value
In short: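 PEO1, PEO4 and PEO1/OlaR ovarian cancer cells, 600 per well, exposed 96 h at 37C to a dilution series. Viability read by CellTiter-Glo luminescence, normalized to DMSO and empty wells; activity summarized as Z-AUC.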

[6] = measured here: PEO1 parental Z-AUC

SMILES	Potency [1]	Potency [2]	Potency [3]	Potency [4]	Z-AUC [5]	Z-AUC [5, 6]	Z-AUC ([5]; measured here: PEO4 Z-AUC)	Potency [5]
COc1ccc2c(c1)[C@]1(C[C@H]1c1ccc3c(/C=C/c4ccc(CN5C[C@@H](C)O[C@@H](C)C5)cc4)n[nH]c3c1)C(=O)N2	1.32 µM (active)	0.0295 µM (active)	inactive	inactive	0.356 (inactive)	-0.0342	-0.785	
N#Cc1cc2cc(CN3CCC(Nc4ncnc5sc(CC(F)(F)F)cc45)CC3)c(O)cc2n1Cc1cn[nH]c1	13.2 µM (active)	11.8 µM (active)	inactive	inactive	-1.24 (inactive)	-1.35	-1.55	
COc1ccc(/C=C\c2cc(OC)c(OC)c(OC)c2)cc1O	0.0105 µM (active)	0.0093 µM (active)	inactive	inactive		-1.52	-1.81	0.0078 µM (active)
C/C=C/C/C=C/CCC(=O)[C@H]1O[C@H]1C(N)=O	11.8 µM (active)	13.2 µM (active)	inactive	inactive	-0.297 (inactive)	-0.147	-0.049	
C=CC(=O)Nc1cccc(Oc2nc(Nc3ccc(N4CCN(C)CC4)cc3)nc3ccsc23)c1	3.32 µM (active)	3.32 µM (active)	inactive	inactive	-0.291 (inactive)	-0.486	-0.146	
CC(C)(C)C[C@H]1N[C@@H](C(=O)NC2CCC(O)CC2)[C@H](c2cccc(Cl)c2F)[C@@]12C(=O)Nc1cc(Cl)ccc12 (some centres undefined)	1.48 µM (active)	0.468 µM (active)	inactive	inactive	-0.139 (inactive)	0.559	0.282	
CC1=C2C[C@H]3[C@@H](CC[C@@H]4C[C@H](NS(C)(=O)=O)CC[C@@]43C)[C@@H]2CC[C@@]2(C1)O[C@@H]1C[C@H](C)CN[C@H]1[C@H]2C	13.2 µM (active)	13.2 µM (active)	inactive	inactive	0.848 (inactive)	0.333	-0.208	
